Measurements taken from PubChem BioAssay (Tox21).
Inconclusive results are not listed. Active and inactive are the calls of the source. Calls follow the shape of the dose curve; as a rule, active = well fitted activation curve with a large enough effect in the signal ratio in the repeat runs (not every such curve was filed as active); inconclusive = weak or mixed curves, or effect the other way; inactive = flat fitted curve, though single readings scatter; the % refers to the signal ratio.

What follows are compounds tested against Bile acid receptor (Homo sapiens) (UniProt Q96RI1) (assay: qHTS assay to identify small molecule agonists of the farnesoid-X-receptor (FXR) signaling pathway (AID 743220)). Settings: HEK293T FXR-UAS-bla, beta-lactamase FRET ratio, 16 h; series mostly up to 62.6 µM; activation: at the top concentration.
Chain of Bile acid receptor (Homo sapiens) (Q96RI1 whole entry, looked up): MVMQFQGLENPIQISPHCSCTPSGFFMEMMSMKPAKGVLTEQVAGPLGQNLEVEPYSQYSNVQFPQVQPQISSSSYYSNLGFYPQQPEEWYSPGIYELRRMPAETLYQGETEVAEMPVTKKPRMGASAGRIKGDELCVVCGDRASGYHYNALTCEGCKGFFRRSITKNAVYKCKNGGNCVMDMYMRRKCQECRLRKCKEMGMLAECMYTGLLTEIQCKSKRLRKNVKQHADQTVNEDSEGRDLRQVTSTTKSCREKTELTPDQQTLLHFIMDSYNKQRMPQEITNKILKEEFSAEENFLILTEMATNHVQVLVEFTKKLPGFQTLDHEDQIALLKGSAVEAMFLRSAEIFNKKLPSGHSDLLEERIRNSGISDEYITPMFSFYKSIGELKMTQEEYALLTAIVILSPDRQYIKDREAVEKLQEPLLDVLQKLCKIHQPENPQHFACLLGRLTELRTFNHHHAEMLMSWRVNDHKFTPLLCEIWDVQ
Text: National Center for Advancing Translational Sciences [NCATS]
NIH Chemical Genomics Center [NCGC]
U.S. Environmental Protection Agency [EPA]
National Institutes of Environmental Health Sciences [NIEHS]
National Toxicology Program [NTP]
U.S. Food and Drug Administration [FDA]
The farnesoid-X-receptor (FXR), a nuclear hormone receptor, is highly expressed in liver, intestine, kidney and adrenal cortex. Natural ligands of FXR are the bile acids (Cholic acid, Chenodeoxy cholic acid etc). FXR is an important regulator of diverse metabolic pathways, including the bile acid homeostasis, lipid and glucose metabolisms. FXR regulates the expression of target genes by binding either as a monomer or as a heterodimer with the retinoid X receptor (RXR). Numerous studies have reported that FXR exerts protective function during cholestasis, diabetes, liver regeneration, and cancer. To identify compounds that activate FXR signaling, GeneBLAzer FXR-UAS-bla HEK 293T cell line (Invitrogen, Carlsbad, CA) containing a beta-lactamase reporter gene under the control of a UAS response element was used to screen the Tox21 10K compound library.
Tox21 Assay Protocol Summary:
FXR-bla cells were dispensed at 5000 cells/5uL/well in 1536-well black wall/clear bottom plates using a Multidrop Combi (Thermo Fisher Scientific, Waltham, MA) dispenser. After the assay plates were incubated at 37C and 5% CO2 for 5 h, 23 nL of compounds dissolved in DMSO, positive controls or DMSO only was transferred to the assay plate by a Pintool station (Kalypsys, San Diego, CA). The assay plates were incubated at 37C for 16 h. After 1 uL of LiveBLAzerTM B/G FRET substrate was added using a Bioraptr Flying Reagent Dispenser (FRD) workstation (Beckman Coulter, Indianapolis, IN), the plates were incubated at room temperature for 2 h, and fluorescence intensity was measured by an Envision plate reader (PerkinElmer, Shelton, CT).
% is scaled to controls: 0 for no effect and ±100 for the full control effect.

| Structure (SMILES) | activation | outcome |
| --- | --- | --- |
| O=C(O)CC(Cl)C(=O)O (stereo not given) | -0.0137% [at 81.1 µM] (inactive) | – |
| ClCc1cccc(Cl)c1 | 1.38% (inactive) | – |
| CCOS(C)(=O)=O | -7.34% [at 81.1 µM] (inactive) | – |
| O=C(Nc1ccccc1)Nc1cnns1 | -1.72% (inactive) | – |
| O=[Se]=O | -3.02% (inactive) | – |
| O=NN1CCCCCC1 | 1.24% (inactive) | – |
| CCCCC(O)(Cn1cncn1)c1ccc(Cl)cc1Cl (stereo not given) | 0.0913% (inactive) | – |
| CCCCCCCCOC(=O)c1ccc(C(=O)OCCCCCCCC)c(C(=O)OCCCCCCCC)c1 | 0.285% [at 81.1 µM] (inactive) | – |
| CC1(C)CCC(Cc2ccc(Cl)cc2)C1(O)Cn1cncn1 (stereo not given) | -1.15% (inactive) | – |
| CCO[C@H]1O[C@@H]2OC3(C)CC[C@H]4[C@H](C)CC[C@@H]([C@H]1C)[C@@]24OO3 | 2.16% (inactive) | – |
| ClP(Cl)(Cl)(Cl)Cl | -1.44% [at 81.1 µM] (inactive) | – |
| Nc1nc(N)nc(N)n1 | 0.5% [at 81.1 µM] (inactive) | – |
| CO/C=C(/C(=O)OC)c1ccccc1COc1cccc(C(F)(F)F)n1 | 0.336% (inactive) | – |
| CC(Cl)Cl | 1.82% (inactive) | – |
| CCOC(=O)CBr | 12.6% [at 81.1 µM] (inactive) | – |
| C=CC(C)=O | -0.319% (inactive) | – |
| CCCCCCCCCC(=O)O[C@H]1CC[C@H]2[C@@H]3CCC4=CC(=O)CC[C@@H]4[C@H]3CC[C@]12C | -5.87% (inactive) | – |
| ClCCCCBr | 1.25% [at 81.1 µM] (inactive) | – |
| Cn1cc[n+](C)c1 (tested in a mixture with another compound) | 0.0178% [at 81.1 µM] (inactive) | – |
| NC(=O)C(Cl)(Cl)Cl | 2.77% [at 81.1 µM] (inactive) | – |

| Structure (SMILES) | activation | outcome |
| --- | --- | --- |
| C(=NC1CCCCC1)=NC1CCCCC1 | – | inactive |
| COC(N)=O | -5.22% (inactive) | – |
| O=C(O)c1ccccc1C(=O)Nc1cccc2ccccc12 | -1.76% (inactive) | – |
| Cn1sc(Cl)cc1=O | 2.32% (inactive) | – |
| O=C(Nc1ccccc1)Nc1ccnc(Cl)c1 | 1.31% (inactive) | – |
| C=CCN1CC[C@]23c4c5ccc(O)c4O[C@H]2C(=O)CC[C@@]3(O)[C@H]1C5 | -0.0246% (inactive) | – |
| CCCCCCC#N | -0.398% (inactive) | – |
| C=CC(=O)OC | -0.626% [at 81.1 µM] (inactive) | – |
| CCCC(Cn1cncn1)c1ccc(Cl)cc1Cl (stereo not given) | -0.366% (inactive) | – |
| O=[N+]([O-])c1ccc(F)c([N+](=O)[O-])c1 | 1.66% [at 81.1 µM] (inactive) | – |
| COC(=O)C(Cl)C(=O)OC | 0.267% (inactive) | – |
| CC1C(=O)C[C@]2(C(C)C)C[C@H]12 (stereo not given in full) | -1.1% (inactive) | – |
| Cc1c(F)c(F)c(COC(=O)C2C(/C=C(\Cl)C(F)(F)F)C2(C)C)c(F)c1F (stereo not given) | -0.584% (inactive) | – |
| CO/N=C(/C(=O)OC)c1ccccc1COc1ccccc1C | -1.04% (inactive) | – |
| CCOP(=S)(OCC)SCSCC | -0.0997% (inactive) | – |
| CCOc1nc(F)cc2nc(S(=O)(=O)Nc3c(Cl)cccc3Cl)nn12 | -4.86% (inactive) | – |
| COP(=S)(OC)Oc1cc(Cl)c(I)cc1Cl | 4.13% (inactive) | – |
| C=CCC1([C@H](C)CCC)C(=O)NC(=O)NC1=O | -0.364% [at 81.1 µM] (inactive) | – |
| Clc1cc(C(Cl)(Cl)Cl)cnc1Cl | 3% (inactive) | – |
| O=S(=O)(Cl)c1ccccc1 | 0.102% [at 81.1 µM] (inactive) | – |
